According to PubChem BioAssay (NCI):
Several values for one entry are separate records, joined by “and”; a condition that tells them apart may be missing. Equal entries are not always repeated. This is part of a sample that, as a whole, favours compounds with a hit. Of some 79,000 tested, about 15% had one in any assay. Values without a mark were called inactive. Activity calls are given as the source filed them. Cut-off read from the data, not from the text of the source: active = growth inhibition above about 70%; inactive = the rest.

Key:
[1] = NCI Yeast Anticancer Drug Screen. Data for the rad50 strain (AID 155);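 note: 0% = growth of vehicle-only cultures of the same strain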; settings: S. cerevisiae rad50 strain growth inhibition, hits give high values; at 50.0 µM unless noted
How it was run: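 Relative growth inhibition (compound vs vehicle) was measured in yeast with a defined repair-gene alteration.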

[2] = NCI Yeast Anticancer Drug Screen. Data for the mec2-1 strain (AID 157); settings: S. cerevisiae mec2-1 strain, hits give high values; at 50.0 µM unless noted
How it was run: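 mec2-1 yeast strain, carrying an alteration in DNA damage repair or cell cycle control, was exposed to compounds; growth inhibition was measured relative to vehicle-treated controls.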

[3] = NCI Yeast Anticancer Drug Screen. Data for the cln2 rad14 strain (AID 165);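 note: 0% = growth equal to vehicle treated cultures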; settings: S. cerevisiae cln2 rad14 strain, hits give high values; at 50.0 µM unless noted
How it was run: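 Yeast carrying cln2 and rad14 alterations (cell cycle control and DNA damage repair) were exposed to compounds. Growth inhibition was measured against vehicle-treated controls.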

[4] = NCI Yeast Anticancer Drug Screen. Data for the bub3 strain (AID 167); settings: S. cerevisiae bub3 mutant strain, hits give high values; at 50.0 µM unless noted
How it was run: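 Screening used yeast with an engineered genetic alteration affecting cell cycle control. Compound-exposed cultures were compared with vehicle cultures, and reduced growth was taken as inhibition.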

[5] = NCI Yeast Anticancer Drug Screen. Data for the mlh1 rad18 strain (AID 175); settings: S. cerevisiae mlh1 rad18 strain growth inhibition, hits give high values; at 50.0 µM unless noted
How it was run: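 Growth inhibition of the yeast strain was measured after compound exposure and expressed relative to vehicle-treated controls. The strain carries defined defects in DNA damage repair.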

[6] = NCI Yeast Anticancer Drug Screen. Data for the sgs1 mgt1 strain (AID 161);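 note: 0% = growth of cultures given vehicle only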; settings: S. cerevisiae sgs1 mgt1 strain, hits give high values; at 50.0 µM unless noted
How it was run: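 Percent growth inhibition was derived by comparing compound-exposed mutant yeast with vehicle-exposed cultures. The strain carries alterations in DNA damage repair.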

Compound	growth inhibition [1]	growth inhibition [2]	growth inhibition [3]	growth inhibition [4]	growth inhibition [5]	growth inhibition [6]
COC(=O)c1cc2ccc(OC(C)=O)c(OC(C)=O)c2cn1	20.2%	-20.2%	9.3%	3.35%	19.9%	
CCCCCCCOC(=O)CO	22.4%	6.65%	16.9%	1.95%	19.4%	
CC[O-].CC[O-].CN(C)c1ccc([O-])cc1.CN(C)c1ccc([O-])cc1.[Ti+4]	-29.9%	9.5%	20.2%	-9.15%	-1.8%	
COc1cc(C)c(O)c(C(=O)O)c1	-3.7%	-7.65%	0.05%	-1.45%	-4.25%	
O=C(C(/C=N/C(=S)NC1C(=O)Nc2ccccc21)=C(/O)c1ccccc1)c1ccccc1 (configuration not stated)	9.6%	-0.85%		21.7%	-9.4%	16.9%
CCOC(=O)c1cnc2c(cnn2CC)c1NCC(C)C	-3.15%	21.8%		85.9% (active)	3.35%	18.6%
C1COC2SC3=C(SC(=C4SC5=C(SCCS5)S4)S3)SC2O1 (configuration not stated)	3.05%	-2.05%	-5.6%	8.85%	6.9%	
C=CCc1cc2c(C)cc(=O)oc2c(C)c1OC(C)=O	-4.1%	-23.8%	13.1%	-25.9%	-2.45%	
CC(C)(C)C1CCC2(CC1)CCN(CCCN1CCOCC1)CC2	99% (active)	98.4% (active)	97.3% (active)		97.8% (active)	
CCN(CC)CCNc1c(OC)c(OC)cc2nccnc12	9.85%	9.7%	2.85%	0.2%	-1.75%	
OC1(C#CC#CC2(O)CCCCC2)CCCCC1	12.9%	15.7%	10.1%	3.4%	4.2%	
O=C(CCCn1ccnc1[N+](=O)[O-])NCCn1cnc([N+](=O)[O-])n1	7%	17.2%	-6.2%	-4.8%	-16.1%	
COc1cccc(C(=O)C2N=NCC2c2ccccc2)c1 (configuration not stated)	-17.4%	-5%	-15.2%	61.5%	29.9%	
Nc1nnc2nc(C(C(=O)c3ccc(F)cc3)c3nc4nnc(N)n4[nH]c3=O)c(=O)[nH]n12	15.1%	4.15%	8.45%	0.2%	18.8%	
O=C1N(Cc2ccccc2)CCN1Cc1ccccc1	-37.1%	-24.6%	20.2%	0.6%	-22.9%	
CN1CNC(=O)NC1	-37% and 10.6%	-25.8% and -10.5%	4.05% and 8.2%	-23.1% and -11.1%	-16.1% and 23.9%	
Cn1cc(Cc2ccccc2)c(=O)[nH]c1=O	6.25%	-4.4%	-34.6%	-4.85%	7.6%	

Compound	growth inhibition [1]	growth inhibition [2]	growth inhibition [3]	growth inhibition [4]	growth inhibition [5]	growth inhibition [6]
CC(=O)N1C=CC(=Cc2ccccc2)C=C1	-0.15%	5.55%	-1.25%	12.8%	3.95%	
O/N=C1/C2CC3CC1(c1ccccc1)CC(/C3=N/O)/C2=N\O (configuration not stated)	9.15%	17.3%	0.35%	-17.8%	-4.75%	
COc1ccc(C2=NC(CO)[C@H](c3ccccc3)O2)cc1OC (some centres not stated)	2.35%		17.4%	-3.75%	-7.15%	8.05%
CC1=C(C)C(C#N)(C(=O)CBr)C(=N)O1 (configuration not stated)	37.4%		0%	33.1%	68.2%	44%
CCc1cc(C)c(C)cc1O	-28.8%		0.5%	-24.9%	-22.4%	-38.9%
NC(=O)C(O)c1c[nH]c2ccccc12 (configuration not stated)	3.7%		6.4%	-15%	8.2%	-1.45%
Cc1c2n(c(=O)[nH]c1=O)C1OC(CO)C(O2)C1N=[N+]=[N-] (configuration not stated)	-11.1%		-7.55%	-9.65%	-34.6%	-27.2%
CC(=O)N1C(=O)c2cccc([N+](=O)[O-])c2C1=O	-1.6%		7.15%	-21.7%	11.4%	-9.55%
CC(NC(=O)CNC(=O)OCc1ccccc1)C(=O)O (configuration not stated)	3.55%		-0.35%	8.1%	-10.1%	11.6%
S=C(S)Nc1cccc2ccccc12	-14.4% and 11.2%	-13.9% and -10.2%			-16.2% and 14.3%	
COC(=O)CC1CCS(=O)(=O)C1 (configuration not stated)	-6.6%		-37.4%	-4.4%	0%	-5.7%
CC1=C2CC(C)(C)CC(=O)C2(C)CCC1=O (configuration not stated)	4.2%		25.6%	-2.85%	27.8%	11.9%
COC(=O)N/N=C(/CCCC(=O)Nc1cccc([N+](=O)[O-])c1)C(C#N)c1ccc(CC#N)cc1 (configuration not stated)	-3.55%		1.8%	6.65%	-3.3%	-13.6%
CCCC(C)C(=O)OCc1ccccc1 (configuration not stated)	16.6%		-13.7%	6.7%	5%	5.35%
Clc1ccc(OCC(COc2ccccc2)Oc2nc(-c3ccccc3)nc(-c3ccccc3)n2)cc1 (configuration not stated)	-14.2%		-5.8%	-8.6%	-17.1%	3.1%
COC(=O)CCC(C)C1CCC2(C)C3=C(C(=O)CC12C)C1(C)CCC(O)C(C)(C)C1=C(O)C3 (configuration not stated)	81.7% (active)		79.9% (active)	70.8% (active)	83.8% (active)	77.6% (active)
NCC(=O)NC(Cc1c[nH]c2ccccc12)C(=O)O (configuration not stated)	7.85% and -4.8%		-0.8% and 13.8%	26.8% and -10%	-0.75% and -5.4%	7.45% and -7.4%
